Screening results: PubChem BioAssay, NMMLSC
Autofluor counter: counter-screen for toxin protease inhibitors: compound fluorescence; compound autofluorescence counterscreen, microsphere flow cytometry; active compounds read high; fluorescence intensity (no concentration beside the values); AID 624483; 360,000 tested, 3.1% active; in the data active = fluorescence intensity above about 16000; inconclusive = no clear call, values can overlap the other calls
Anthrax LF inh2: Bacillus anthracis LF protease inhibitors, primary screen, biochemical, multiplex microsphere, MLPCN library; Lethal factor (Bacillus anthracis), P15917; multiplex microsphere protease cleavage assay; inhibition, % at 10 µM; 360,000 tested, 0.12% active; AID 588501, 2011
Target sequence (P15917 whole entry, looked up): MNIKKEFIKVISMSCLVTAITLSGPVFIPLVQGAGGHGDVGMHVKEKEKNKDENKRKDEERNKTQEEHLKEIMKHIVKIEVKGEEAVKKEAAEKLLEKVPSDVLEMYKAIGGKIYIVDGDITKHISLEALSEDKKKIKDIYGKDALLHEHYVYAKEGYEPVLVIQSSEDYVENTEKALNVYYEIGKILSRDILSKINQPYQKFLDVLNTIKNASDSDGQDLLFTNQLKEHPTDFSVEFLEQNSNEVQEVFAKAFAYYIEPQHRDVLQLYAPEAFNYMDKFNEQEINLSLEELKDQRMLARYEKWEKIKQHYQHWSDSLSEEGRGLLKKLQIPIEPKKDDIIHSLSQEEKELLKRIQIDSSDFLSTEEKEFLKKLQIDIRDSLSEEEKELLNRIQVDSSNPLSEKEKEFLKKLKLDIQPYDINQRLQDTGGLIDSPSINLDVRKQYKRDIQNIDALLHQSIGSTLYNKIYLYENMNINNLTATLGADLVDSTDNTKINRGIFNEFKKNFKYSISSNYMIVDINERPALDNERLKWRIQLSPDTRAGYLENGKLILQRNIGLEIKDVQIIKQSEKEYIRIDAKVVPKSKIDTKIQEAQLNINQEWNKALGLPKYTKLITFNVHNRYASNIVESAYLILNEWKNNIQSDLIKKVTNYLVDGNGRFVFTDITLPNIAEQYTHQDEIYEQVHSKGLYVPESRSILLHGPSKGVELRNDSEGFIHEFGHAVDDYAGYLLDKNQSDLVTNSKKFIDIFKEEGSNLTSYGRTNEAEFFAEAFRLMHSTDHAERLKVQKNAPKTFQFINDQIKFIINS
BoNT-F LC inh: BoNT/F light chain protease inhibitors, primary screen, biochemical, flow cytometry, MLPCN library; inhibition, % at 10 µM; 360,000 tested, 0.22% active; Multiplex microsphere protease cleavage assay; Botulinum neurotoxin type F light chain protease (Clostridium botulinum); in the data active = inhibition above about 35%, passing the limit was not always enough; inconclusive = no clear call, values can overlap the other calls
BoNT-A LC inh2: BoNT/A light chain protease inhibitors, primary screen, biochemical, flow cytometry, MLPCN library; multiplex microsphere protease substrate cleavage; inhibition, % at 10 µM; 360,000 tested, 0.17% active; AID 588499, 2011
Of the large screens only hits and unclear results are named; the others gave an inactive call. The list is not random: actives were taken first. Their share in the collection is about 3.5%. Rule as the data show it, unless noted: active = inhibition above about 30%; inconclusive = no clear call, values can overlap the other calls; inactive = below that.

COc1ccc(N(CC(=O)NCCC2=CCCCC2)S(C)(=O)=O)cc1OC	Autofluor counter 22438
COc1cc2c(cc1OC)CN(S(=O)(=O)/C=C/c1ccccc1)CC2	BoNT-F LC inh 40
O=C(CSCc1ccccc1)NNc1c(F)c(F)cc(F)c1F	none
O=C(Cn1nc(Cc2ccncc2)c2ccccc2c1=O)Nc1cccnc1Cl	none
COc1ccc2ccccc2c1C1CC(=O)N2CN(C)CSC2=C1C#N (stereo not drawn)	Autofluor counter 20088, BoNT-A LC inh2 inconclusive
CCn1cnc2cc(NCc3ccc(OC)cc3)ccc21	Autofluor counter 23891
CCCCn1c(N)c(N(CCC(C)C)C(=O)CSc2nc3ccccc3n2C)c(=O)[nH]c1=O	none
Cc1nc(NCc2ccccc2)[nH]c(=O)c1CCC(C)C	Autofluor counter 24000
O=C(O)c1[nH]c2ccccc2c1NS(=O)(=O)Cc1ccccc1	Autofluor counter 16578
CCCOc1ccc(/C=C/C(=O)NC2CCCCC2)cc1	none
Cc1cc(O)c(NC(=O)c2ccc(Br)o2)cc1C	Autofluor counter 21608
O=C(O)c1ccc2[nH]c3c(c2c1)CSCC3	Autofluor counter 20934
CCN(CC(=O)Nc1c(F)cccc1F)C(=O)C1COc2ccccc2O1 (stereo not drawn)	none
Cn1c(=O)c2c(ncn2CCOC(=O)C(C)(C)Oc2ccc(Cl)cc2)n(C)c1=O	none
COc1nc(C#N)nc(N(C)C)n1	Autofluor counter 20512
CCCn1c(SCc2nc(-c3cccs3)no2)nnc1-c1ccncc1	Autofluor counter 21415
CS(=O)(=O)c1ccccc1C(=O)N(CCC1=CCCCC1)c1c(N)n(Cc2ccccc2)c(=O)[nH]c1=O	none
NC(=O)C1CCN(C(=O)C(=O)c2cn(CC(=O)N3CCCCCC3)c3ccccc23)CC1	Anthrax LF inh2 39, BoNT-A LC inh2 39
CN(C)C(=O)N1CCCC(C(=O)NCCc2ccccc2)C1 (stereo not drawn)	Autofluor counter 24323
COc1ccccc1CNS(=O)(=O)c1ccc(NC(C)=O)cc1	Autofluor counter 22915
COc1ccc(S(=O)(=O)Nc2ccc(NC(C)=O)cc2)cc1	Autofluor counter 23841
COc1ccc(OC)c(S(=O)(=O)Nc2ccc(F)cc2)c1	none
Cc1ccc(/C=C2\SC(=S)N(CCCC(=O)Nc3ccccn3)C2=O)cc1	none
CCc1nc(N2CCOCC2)c(C#N)c2c1COC(C)(C)C2	none
CC1=NN(c2ccccc2)C(=O)/C1=C\N1CC(C)OC(C)C1 (stereo not drawn)	Autofluor counter 16159
CC1CC2(C)Oc3ccccc3C3OCC1(CO)C(C)C32 (stereo not drawn)	Autofluor counter 19211
CN(c1ccc(OCC(=O)N2CCC(C(N)=O)CC2)cc1)S(=O)(=O)c1cccs1	Autofluor counter 21812, BoNT-A LC inh2 inconclusive
Cc1ccc2cc(C(c3nnnn3C3CCCC3)N3CCN(c4ccccc4)CC3)c(=O)[nH]c2c1 (stereo not drawn)	none
O=C(c1ccccc1)N1CCN(C2c3cccc4cccc(c34)C2NS(=O)(=O)c2ccccc2)CC1 (stereo not drawn)	Autofluor counter 23933
OC(c1ccccc1)(c1nc(/C=C/c2ccc(C(F)(F)F)cc2)cs1)C(F)(F)F (stereo not drawn)	none
O=C(c1cccn2c(=O)c3cc(Cl)ccc3nc12)N1CCOCC1	Autofluor counter 23073, BoNT-A LC inh2 inconclusive
O=C(NC(=S)NCCN1CCOCC1)c1ccc(Cl)cc1Cl	none
O=C(CN1CCCC1)Nc1ccc(Br)cc1[N+](=O)[O-]	BoNT-F LC inh inconclusive
COCCn1c(=S)[nH]c2cc(C(=O)N3CCc4ccccc43)ccc2c1=O	Autofluor counter 24139
O=C(O)C(F)=C(c1ccccc1)c1ccccc1	none
COc1ccc(N2CCN(C(=O)CSc3nnc(-c4cc5ccccc5cc4O)n3C)CC2)cc1	Autofluor counter 16210
CCN(CC)S(=O)(=O)c1ccc(S(=O)(=O)Nc2ccc3c(c2)oc2ccccc23)cc1	Autofluor counter 20070, BoNT-A LC inh2 inconclusive
COc1ccc(/C(N)=N/OC(=O)c2cc(-c3ccccc3)nc3ccccc23)cc1	Autofluor counter 19686
Cn1c(=O)c2c(ncn2CC(=O)Nc2cc(S(=O)(=O)N3CCCCC3)ccc2Cl)n(C)c1=O	none
COc1cc2cc(C(c3nnnn3C3CCCC3)N3CCCCCC3)c(=O)[nH]c2cc1OC (stereo not drawn)	Autofluor counter 20987
Cc1cc2ncn(/N=C/c3ccc4c(c3)OCO4)c2cc1C	none
CN(C)c1ccc(NC(=O)c2cn(-c3ccccc3)nc2-c2cccs2)cc1	none
C[C@H](CO)N1C[C@H](C)[C@@H](CN(C)S(=O)(=O)c2ccccc2)Oc2ccc(NC(=O)NC3CCCCC3)cc2C1=O	none
CCCCC(=O)OCc1cn(-c2ccc(Cl)cc2)nn1	Autofluor counter 22405
CCOC(=O)Cc1nnc(NC(=O)C2CCCCC2)s1	none
Cc1[nH]n(-c2ccccc2)c(=O)c1S(=O)(=O)c1ccccc1	Autofluor counter 16181
Cc1onc(-c2ccccc2Cl)c1C(=O)NCCn1c(C)cc2ccccc21	BoNT-A LC inh2 59
Cc1nc(NCC2CCCO2)c2oc3ccccc3c2n1 (stereo not drawn)	Autofluor counter 21375
CCn1ncc(Cl)c1C(=O)Nc1cc(Cl)ccc1Cl	Autofluor counter 22800
